# From PubChem
# Cruzain noTriton: blocks cruzain activity in detergent-free assay. P25779. purified cruzain, Z-FR-AMC fluorescence, no detergent. Potency, µM, for inactives: max response, negative = inhibition, most hits filed as inhibitors. 200,000 compounds, 2.3% hits;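 also: plate controls were enzyme without inhibitor for no effect and buffer without enzyme for full effect; nearly all actives have a fitted effect of over 40% in size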
# Target sequence (P25779 123-467 limits assumed): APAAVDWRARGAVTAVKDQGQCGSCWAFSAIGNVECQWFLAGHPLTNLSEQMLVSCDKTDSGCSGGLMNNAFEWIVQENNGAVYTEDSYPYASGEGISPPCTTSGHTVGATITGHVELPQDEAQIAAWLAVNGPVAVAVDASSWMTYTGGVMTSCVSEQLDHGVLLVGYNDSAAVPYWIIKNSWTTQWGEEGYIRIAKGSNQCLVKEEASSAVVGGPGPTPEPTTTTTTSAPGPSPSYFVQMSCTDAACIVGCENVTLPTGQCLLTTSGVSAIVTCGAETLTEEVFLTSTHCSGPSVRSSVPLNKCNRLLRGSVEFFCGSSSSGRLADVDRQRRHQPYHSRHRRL
#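 Purified cruzain at 1.5 nM, pre-incubated 15 min with compound at room temperature in 100 mM sodium acetate pH 5.5, 5 mM DTT, 0.00005% Triton X-100. Reaction started with 2 uM Z-FR-AMC; AMC fluorescence increase over 60 s gives rate.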
# Cruzain Triton: inhibitors of Trypanosoma cruzi cruzain with detergent; P25779; purified cruzain, Z-FR-AMC fluorescence, 0.01% Triton; Potency, µM, inactives show max response, negative = inhibition, most hits filed as inhibitors; 200,000 compounds, 0.43% hits; AID 1478;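 also: plate controls were neutral wells for no effect and buffer without enzyme for full effect; nearly all actives have a fitted effect of over 40% in size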
#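 Cysteine protease activity tested under reducing, mildly acidic conditions (100 mM sodium acetate pH 5.5, 5 mM DTT) plus 0.01% Triton X-100. Cruzain 1.5 nM; substrate Z-FR-AMC 2 uM; 15 min compound preincubation at room temperature.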
# * hit, by the source's call; ? = inconclusive. In the library only some 2.4% were active in any assay of this set; here they are far more common. Calls follow the shape of the dose curve; as a rule, active = well fitted curve in the direction sought with a large enough effect; inconclusive = small, poorly fitted or top-dose-only effect, or another doubt; inactive = no such curve, though single readings can be large; an effect the other way counts as inactive or inconclusive. Potency is read from the fitted curve at half-maximal effect.
SMILES,Cruzain noTriton,Cruzain Triton
Cc1c(Cl)ccc2sc(N3CCN(C(=O)C4CC4)CC3)nc12,?,-9.8%
Cc1ccc(NC(=O)/C=C/c2ccc3c(c2)OCO3)nc1,-4.2%,-2.0%
Cc1ccc(CN(C(=O)COc2ccccc2Cl)c2ccccn2)o1,3.8%,-3.2%
NC(=S)N/N=C/c1ccc(-c2cccc([N+](=O)[O-])c2)o1,3.16µM*,2.82µM*
O=C1OCCN1C(=O)[C@H]1[C@H](c2ccc([N+](=O)[O-])cc2)C(c2ccccc2)=NN1c1ccc(Br)cc1,14.1µM*,-3.2%
O=C(Nc1ccccc1)Nc1nc(-c2ccc(Cl)cc2)cs1,15.8µM*,1.7%
CCn1nc([N+](=O)[O-])c(C(C#N)c2nc3cc(C(F)(F)F)ccc3s2)c(Cl)c1=O (configuration not stated),?,22.4µM*
O=S(=O)(c1ccc(-c2nnc(SCc3nnc(-c4ccccc4)o3)o2)cc1)N1CCCC1,?,0.1%
CCOC(=O)c1sc(NC(=O)Nc2ccc(Cl)cc2)cc1C,-7.6%,-1.6%
CCOC(=O)C1CCCN(C(=O)Cn2nc(CC)n3c(cc4occc43)c2=O)C1 (configuration not stated),5.1%,-4.6%
O=C(Nc1cccc(Cl)c1)Nc1nc(-c2ccc(Cl)cc2)cs1,10µM*,1.4%
CC1=C(c2ccc(C(C)C)cc2)S(=O)(=O)N=C1N1CCN(c2ccccc2F)CC1,10.2%,-2.6%
Cc1cccc(S(=O)(=O)Nc2nc3ccccc3nc2Nc2ccc3c(c2)OCO3)c1,15.8µM*,-5.8%
CC(=O)c1ccc(NC(=O)CCCc2nc(-c3cccc(C)c3)no2)cc1,19.2%,-3.5%
Cc1ccccc1Cn1c(SCc2ccc(C(=O)NCCc3ccccc3)cc2)nc2ccncc21,2.3%,-8.6%
CCCC1=Nc2cc(C(=O)NCCc3ccc(OCC)cc3)ccc2Sc2ccccc21,?,-2.1%
CC1=C(C(=O)Nc2ccc(Cl)cc2)C(C(C)C)n2nc(SCc3ccc(Cl)cc3)nc2N1 (configuration not stated),-7.1%,-2.4%
COc1ccc(C(=O)c2cn(CC(=O)Nc3ccc4c(c3)OCCO4)c3ccc(OC)cc3c2=O)cc1,11.6%,-4.2%
O=C(Cc1ccccc1)Nc1nnc(-c2cccc([N+](=O)[O-])c2)s1,15.8µM*,-1.4%
Oc1ccc(Cl)cc1-c1cc(-c2ccccc2)n[nH]1,-9.8%,-12.6%
O=C(O)c1cccc(CSc2nc(-c3ccc(Cl)cc3)cc(C(F)(F)F)n2)c1,-28.4%,28.2µM*
N#Cc1cc2c(=O)n3ccccc3nc2n(CCCN2CCOCC2)c1=O,?,28.2µM*
O=C(CSc1nnc(-c2ccco2)o1)c1ccccc1,15.8µM*,-6.6%
Cc1nn(C)c2c1c(C(F)(F)F)cc(=O)n2CC(=O)N1CCC(C)CC1,?,-5.4%
O=C(CSC1=Nc2ccccc2C2=NC(CCC(=O)NC3CCCCC3)C(=O)N12)Nc1cccc(C(F)(F)F)c1 (configuration not stated),-1.4%,-4.9%
SMILES,Cruzain noTriton,Cruzain Triton
CCOc1ccc(NC(=O)Cn2ccn3nc(-c4ccc(OC)c(OC)c4)cc3c2=O)cc1,-2.7%,1.5%
Cc1cc(C)cc(NS(=O)(=O)c2ccc3c(c2)CCCN3C(=O)C2CCC2)c1,2.8%,-6.8%
Cc1ccc(-c2nc(S(=O)(=O)c3ccccc3)c(N3CCN(c4ccccc4)CC3)o2)cc1,-8.8%,-1.0%
O=C1OC(/C=C/c2ccccc2)=NC/1=C/C=C/c1ccccc1,?,5.01µM*
Cc1ccc(C2CC(=O)N(Cc3ccccc3F)c3c2c(C)nn3-c2nc(C)cc(C)n2)cc1 (configuration not stated),?,-3.9%
Cc1csc2nc(COC(=O)CNC(=O)c3ccccc3Cl)cc(=O)n12,20µM*,25.1µM*
Cc1c(Cl)cccc1NC(=O)CSc1ncnc2c1sc1ccccc12,-5.6%,1.0%
CCCc1[nH]nc2c1C(c1cc(OC)cc(OC)c1)C(C#N)=C(N)O2 (configuration not stated),-3.1%,-3.8%
COc1cccc(CNC(=O)c2ccc(-c3nc(CS(=O)c4ccccc4)c(C)o3)cc2)c1 (configuration not stated),26.0%,-2.3%
COc1ccc2[nH]cc(CCNc3nc(-c4ccc(N(C)C)cc4)nc4ccccc34)c2c1,25.1µM*,-16.0%
CCOc1ccc2[nH]c(=O)c(CN(Cc3ccco3)Cc3nnnn3Cc3ccccc3)cc2c1,17.4%,-7.4%
Cc1cc(C)c(Cn2c(=O)n(CCCC(=O)NCc3ccc4c(c3)OCO4)c(=O)c3sccc32)c(C)c1,-10.1%,-1.2%
O=C(NCCCc1nc2ccccc2n1Cc1cccc(Cl)c1)C1CCCCC1,1.7%,-10.4%
O=C(Nc1ccc(Cl)cc1)[C@@H]1[C@@H]2C(=O)N(c3ccc4ccccc4c3)C(=O)[C@@H]2[C@H]2C=CC=NN21,15.8µM*,-7.2%
N#Cc1c(N)n(CCNC(=O)c2ccc(Cl)cc2)c2nc3ccccc3nc12,9.0%,-4.1%
COc1ccccc1-c1nn2c(-c3ccccc3Cl)nnc2s1,-16.2%,0.7%
O=C(Nc1ccc(Cl)c(Cl)c1)C1CC(=O)N(c2ccc(Br)cc2)C1 (configuration not stated),20µM*,-9.4%
CCc1ccccc1NC(=O)Cn1c(SCc2ccc(F)cc2)nc2ccncc21,-7.8%,-24.4%
Cc1cccc(N2CCN(C(=O)c3cc4c(=O)[nH]c5ccc(C)cc5c4s3)CC2C)c1 (configuration not stated),-9.1%,2.0%
